In PubChem BioAssay AID1619 (SRMLSC, 2009):
Among all 220,000 compounds or so, about 830 (0.38%) were called active. These entries were drawn from the full list. Results with a measured potency or affinity are listed apart. Unmarked numbers belong to inactive results.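 How the source made its calls: active means compound inhibiting the enzyme by more than half at any dose during confirmatory dose-response retesting; inconclusive means strong single-dose inhibitors picked by rank but not retested; inactive means the rest.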

biological target: Leucine aminopeptidase (Plasmodium falciparum (isolate 3D7)) (UniProt Q8IL11); experiment: P. falciparum M17LAP inhibitors, primary screen, biochemical, fluorogenic H-Leu-NHMec substrate, 1536-well (AID 1619); conditions: recombinant M17LAP, H-Leu-NHMec fluorogenic kinetic assay; at 30 µM; active compounds read high;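 further: plate controls were full reaction with DMSO carrier for no effect and no enzyme background for full effect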
Sequence (Q8IL11 whole entry, looked up): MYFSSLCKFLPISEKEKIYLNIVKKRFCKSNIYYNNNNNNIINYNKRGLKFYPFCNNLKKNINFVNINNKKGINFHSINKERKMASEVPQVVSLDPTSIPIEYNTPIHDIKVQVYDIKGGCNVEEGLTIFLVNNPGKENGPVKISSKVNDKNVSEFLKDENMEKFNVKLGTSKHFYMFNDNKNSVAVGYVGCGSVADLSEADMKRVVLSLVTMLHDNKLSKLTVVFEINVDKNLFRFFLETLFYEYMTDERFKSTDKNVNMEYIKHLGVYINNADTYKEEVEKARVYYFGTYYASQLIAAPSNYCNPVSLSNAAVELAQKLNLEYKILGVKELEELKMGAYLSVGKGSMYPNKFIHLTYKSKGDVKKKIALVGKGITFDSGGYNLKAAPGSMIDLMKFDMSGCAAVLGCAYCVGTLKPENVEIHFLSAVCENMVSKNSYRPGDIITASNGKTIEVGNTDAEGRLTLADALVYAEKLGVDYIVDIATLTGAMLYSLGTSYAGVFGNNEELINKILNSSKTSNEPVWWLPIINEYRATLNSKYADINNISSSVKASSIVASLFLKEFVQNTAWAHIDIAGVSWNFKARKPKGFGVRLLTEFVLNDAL

Compound | inhibition [%]
COc1ccc(CC(=O)Nc2cc(S(=O)(=O)N3CCOCC3)ccc2N2CCOCC2)cc1 | 2.63
O=C(Nc1cccc([N+](=O)[O-])c1)Nc1cccc([N+](=O)[O-])c1 | -0.88
CC(=O)Nc1ccc(CC(=O)O)cc1 | -5.89
COc1ccc(NC(=O)Nc2ccc(CC(=O)O)cc2)cc1 | 2.73
COC(=O)c1cccc(NC(=O)Nc2ccc(Cl)cc2)c1 | 2.56
O=C(Nc1cccc(Cl)c1)Nc1cccc(Cl)c1 | 1.69
O=C(Nc1ccccc1)Nc1cccc(Cl)c1 | 15.7
O=C(Nc1ccc(OC(F)(F)F)cc1)Nc1cccc([N+](=O)[O-])c1 | 2.58
O=C(Nc1cccc(Cl)c1)Nc1cccc(C(=O)O)c1 | -7.66
O=C(COc1ccc(S(=O)(=O)N2CCCCC2)cc1)NC1CCCCC1 | 0.02
O=C(NC(Cc1ccccc1)C(=O)O)/C(=C\c1ccccc1F)NC(=O)c1ccccc1 (stereo not given) | 32.3
O=C(NCc1ccco1)c1ccc(F)c(S(=O)(=O)N2CCCCC2)c1 | 8.34
C#CCOc1nc(OCC#C)nc(OCC#C)n1 | -14.6
CC(C)(C)[C@@H]1C=C(C(=O)N2CCOCC2)O[C@H](OCc2ccc(CO)cc2)C1 | 0.65
COc1ccccc1CNC(=O)COC(=O)Cc1c(F)cccc1Cl | -4.41
CC(C)C(=O)Nc1ccc(NC(=S)NC(=O)c2cc3ccccc3o2)cc1 | -4.08
COc1ccc(OC)c(NC(=S)N(CCc2c(C)[nH]c3ccc(C)cc23)Cc2cccs2)c1 | 3.79
Cc1csc(NC(=O)c2cc(=O)[nH]c3ccc(S(=O)(=O)N4CCOCC4)cc23)n1 | -22.8
COc1ccc(/C=N/NC(=O)CC(=O)N/N=C/c2ccc(OC)cc2)cc1 | 14.7
O=C(CSc1nc2ccccc2o1)N/N=C/c1ccccc1 | 17.4

Compound | inhibition [%]
CSc1nc(C)cc(SCC(=O)N/N=C/c2ccccc2)n1 | -5.92
COc1ccc(/C=N/NC(=O)CSCC(=O)Nc2ccccc2)cc1 | -7.59
Cc1cc(C(=O)Nc2ccccc2N2CCOCC2)ccc1[N+](=O)[O-] | 8.21
O=C(c1ccc(CN2CCOCC2)cc1)N1CCN(c2ccccc2)CC1 | 3.18
Cc1ccc(C)c(NC(=O)c2ccc(S(=O)(=O)C(F)F)cc2)c1 | -0.05
COc1ccccc1N1CCN(C(=O)c2cc(C(C)(C)C)oc2C)CC1 | 13.9
O=C1OCCC1Sc1nc2ccccc2c(=O)n1-c1ccc(F)cc1 (stereo not given) | -2.24
CCC1=Nc2cc(C(=O)O)ccc2Sc2ccc(Cl)cc21 | 7.99
Cc1ccc(C)c(OCC(=O)NC(Cc2c[nH]c3ccccc23)C(=O)O)c1 (stereo not given) | -8.94
CCOc1ccccc1Nc1nnc(SCC(=O)Nc2ccc3[nH]c(=O)[nH]c3c2)s1 | -4.13
CCOc1ccccc1Nc1nnc(SCC(=O)Nc2cc(C)on2)s1 | -0.81
Cc1ccc(C(=O)NC(Cc2c[nH]c3ccccc23)C(=O)O)cc1 (stereo not given) | 17.6
CC(C)C(=O)Nc1nc2c(c(=O)[nH]1)CCCC2 | 3.8
CCc1n[n+](CC(=O)c2ccccc2)c(N)s1 | -0.05
COc1ccc(-c2[nH]ncc2/C=C(/C#N)C(=O)NC2CCCCCC2)cc1 | -2.26
COc1ccc(-c2[nH]ncc2/C=C(/C#N)C(=O)NC2CCCCC2)cc1 | 0.03
O=C(c1cc(-c2ccccc2)on1)N1CCN(Cc2ccc3c(c2)OCO3)CC1 | -6.81
CCc1ccccc1NC(=O)CSc1ccsc1[N+](=O)[O-] | 6.13
Cc1ccccc1NC(=O)CSc1ccsc1[N+](=O)[O-] | 8.37
Cc1cccc(C(=O)N2CCCCCC2)c1[N+](=O)[O-] | -0.16

Compound | inhibition [%]
CCN1CCN(CC(O)COCc2ccccc2)CC1 (stereo not given) | 8.64
CCCN(C(=O)/C=C/c1ccco1)c1c(N)n(Cc2ccccc2)c(=O)[nH]c1=O | 12.1
Cc1nn(C(C)C(=O)NC2C(=O)N3C(C(=O)O)=C(CSc4nnnn4C)CSC23)cc1Cl (stereo not given) | 48.7
Cn1nnnc1SCC1=C(C(=O)O)N2C(=O)C(NC(=O)C3CC3c3ccccc3)C2SC1 (stereo not given) | 20.4
COc1ccc(Cn2cnc3c([N+](=O)[O-])c(C)c(C)cc32)cc1 | 16.7
O=C(Cc1csc(N2CCOCC2)n1)N/N=C/c1ccc(F)cc1 | 45.5
COc1ccccc1NC(=O)Nc1cc(C(C)C)ccc1C | 3.16
CCOc1cc(/C=C2\C(=O)N(CCc3ccc(OC)c(OC)c3)C(C)=C2C(=O)OC)ccc1O | 7.43
COc1cc(/C=C2/NC(=O)N(Cc3ccccc3F)C2=O)ccc1O | -1.31
COc1ccc(C(=O)Nc2ccc(Cl)cc2C(=O)NCCN2CCOCC2)cc1 | 5.43
Cc1ccc(S(=O)(=O)NNC(=O)CC#N)cc1 | 5.13
N=C1S/C(=C\c2ccco2)C(=O)N1c1ccc2c(c1)OCO2 | 6.49
COc1cc(/C=C2\SC(=N)N(c3ccc4c(c3)OCO4)C2=O)cc(OC)c1O | 1.69
COc1ccccc1N1C(=N)S/C(=C\c2ccc(-c3ccccc3C(=O)O)o2)C1=O | 61.1
Cc1cccc(NC(=O)CN2C(=O)S/C(=C\c3ccc(-c4cccc(C(=O)O)c4C)o3)C2=O)c1 | 4.08
O=C(COC(=O)Cc1ccc(Br)cc1)NCC1CCCCC1 | 1.79
CCOC(=O)N1CCN(C(=O)CSc2ccc(-c3cccnc3)nn2)CC1 | -5.54
Oc1ccc(-c2nc3ccccc3s2)c(O)c1 | -4.82
Cc1c(O)ccc(-c2n[nH]c(C(=O)O)c2-c2nc3ccccc3s2)c1O | -2.67
Cc1nc2ccccn2c1C(=O)CSc1ccccc1 | 24.3
